The source of these data is PubChem BioAssay AID1662 (Broad Institute, 2009).

For orientation: inhibition means the drop in the measured response relative to a control, in per cent.

The structures appear in SMILES notation. About 4,000 (1.3%) of roughly 300,000 compounds were called active. For the sample, actives were picked, then their nearest neighbours and some compounds at random. A number with no mark means an inactive call.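 Rule for the calls: active = mean replicate score, as percent of positive control median, at least 50; inconclusive = mean below 50 but one replicate at or above 50; inactive = mean and every replicate below 50.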

A short description of the experiment: S. pyogenes SKKanGAS growth inhibitors in kanamycin, primary screen, streptokinase expression inhibitor project, SKKanGAS strain, BacTiter-Glo luminescence (AID 1662).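 Note: strain carries kanamycin resistance gene driven by streptokinase promoter and grows in 40 µg/ml kanamycin; loss of luminescence reflects streptokinase promoter inhibition or plain growth inhibition; 0% = median of DMSO wells and 100% = positive control at its reference dose.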 The note with it: 6 h, at 7.5 µM, active compounds read high.
With `CCOc1ccc(-c2n[nH]c(C)c2-c2ccccn2)c(O)c1`, the inhibition was -4.57%.
`CCCN(CCC)c1c([N+](=O)[O-])c(=O)oc2ccccc12`: the inhibition is -5.31%.
Turning to `Cc1ccc(C)c(NC(=S)NNC(=O)c2csc(C)c2)c1`, the inhibition is -5.04%.
Turning to `O=C(O)c1ccccc1CSc1nc2ccccc2s1`, the inhibition is 38.1%.
As to `CCn1c(SCC(=O)Nc2ccc(S(=O)(=O)Nc3onc(C)c3C)cc2)nnc1-c1ccccc1`, the inhibition is -0.983%.
`C=CCn1c(SCC(=O)NCC2CCCO2)nc2sc(C)c(C)c2c1=O` (centres undefined): the inhibition was -1.04%.
As for `COC(=O)c1ccc([C@@H](O)[C@H](C)C(=O)CC(=O)OC(C)(C)C)cc1`, the inhibition was -0.38%.
Next, `O=C(COC(=O)c1ccccc1SCC(=O)N1CCCC1)Nc1ccccc1OC(F)F`: 34%; `CC(OC(=O)c1ccc2noc(-c3ccccc3)c2c1)C(N)=O` (centres undefined): 6.64%; `O=C(Nc1ncc([N+](=O)[O-])s1)C1COc2ccccc2O1` (centres undefined): -8.31%.
The value for `CCOP(=O)(OCC)C(Nc1cccc(C)c1)c1ccc(F)cc1` (centres undefined) was -2.54%.
On to `C/C(CC(C)C)=N\Oc1nc(C)cc(C)n1`, for which the inhibition was -4.06%.
As to `O=C1Cc2ccccc2Sc2ccc(Cl)cc21`, the inhibition is 75% (active).
For `CC(CNc1ccc([N+](=O)[O-])cc1)NC(=O)c1ccccc1Br` (centres undefined), the inhibition was -0.0993%.
On to `Cc1ccc(-c2nn(-c3ccccc3)cc2/C=C2\SC(=S)N(CCCCCC(=O)O)C2=O)o1`, for which the inhibition is 103% (active).
Turning to `Cc1ccc(-c2nn(-c3ccccc3)cc2/C=N/NC(=O)c2ccc3c(c2)OCO3)cc1`, the inhibition was 11.9%.
As for `CSc1ccc(CN(C)CC(=O)NCc2ccc(F)cc2)cc1`, the inhibition is -18.5%.
Consider `CCOc1ccc(C(=O)Nc2cc(Cl)ccc2-n2cncn2)cc1OC`, for which the inhibition is -2.54%.
Turning to `CC1=NNC(=O)C1CCC(=O)N/N=C\c1cccc(Cl)c1` (centres undefined), the inhibition is 4.3%.
On to `Cc1sc2nc(SCCO)n(-c3ccccc3)c(=O)c2c1C`, for which the inhibition was 7.52%.
The value for `O=C(OCc1ccc(Br)cc1)c1cccc(-c2nnc(-c3ccccc3)o2)c1` was 7.23%.
The value for `CCCCCCCCCCCCN1[C@@H](CC(C)=O)c2cc(F)cc(F)c2S1(=O)=O` was 18.6%; that for `CCc1nnc(NC(=O)c2sc3nc(C)cc(COC)c3c2N)s1` was 8.09%.
As for `COc1ccc(Cl)cc1NC(=O)CN(C)Cc1ccc(OC)c(OC)c1`, the inhibition is 19.7%.
Turning to `O=C(NCCOc1ccccc1F)Nc1ccc(Br)cc1`, the inhibition is -7.4%.
As to `CC1CCc2c(nc3ncnn3c2Nc2ccc(OC(F)(F)F)cc2)C1` (centres undefined), the inhibition is 2.5%.
Take `Cc1ccccc1-n1c(SCC(=O)Nc2cccc3ccccc23)nc(O)cc1=O`: the inhibition was 18.6%.
`N#Cc1c(-c2ccccc2)nc(SCc2cccc(C(F)(F)F)c2)[nH]c1=O`: the inhibition is 67.4% (active).
Regarding `Cc1cccc([C@@H]2[C@@H]3C(=O)N(Cc4ccccc4)C(=O)[C@@H]3[C@]3(Cc4ccc(Cl)cc4)C(=O)N(c4cccc(Cl)c4)C(=O)N23)c1`, the inhibition is -2.38%.
Take `COc1cc(C(=O)OC(C)C(=O)NCC2CCCCC2)cc(NC(=O)c2ccco2)c1OC` (centres undefined): the inhibition is -4.57%.
Regarding `CCCCCCCCCCCCC(NC(C)=O)(C(=O)OCC)C(=O)OCC`, the inhibition was 61.2% (active).
Take `O=C1NC(=Nc2ccc(Cl)cc2)SC1Cc1cccc(Cl)c1Cl` (centres undefined): the inhibition is 61.1% (active).
In the case of `COc1ccc(S(=O)(=O)N2CCOC23CCN(S(=O)(=O)c2ccc([N+](=O)[O-])cc2)CC3)cc1`, the inhibition is 2.41%.
In the case of `Cn1nc(-c2ccccc2)c(CSc2cccc(Cl)c2)c1Cl`, the inhibition was 61.6% (active).
With `N#CC1(NC(=O)COC(=O)Cc2n[nH]c(=O)c3ccccc23)CCCCC1`, the inhibition is -3.3%.
Next, `Cc1ccc(S(=O)(=O)N2CCC(C(=O)OCC(=O)N(C)c3ccccc3)CC2)cc1C`: -2.14%.
In the case of `CN(C)c1nc(=Nc2cccc(Cl)c2)ss1`, the inhibition was 53.2% (active).
`O=C(Nc1ccccc1F)c1ccccc1-c1ccc(C(F)(F)F)cc1`: the inhibition is -10.9%.
As to `CC1(C)CC2CC(C)(CN2c2ncnc3ccc(Br)cc23)C1` (centres undefined), the inhibition is 18.3%.
The value for `COc1cc(NS(=O)(=O)c2ccc3ccccc3c2)c2ncccc2c1` was 85% (active); that for `CC(C)CN(Cc1c(O)ccc2c(=O)c(-c3ccccc3)coc12)CC(C)C` was 0.595%.
`CC(C)C(=O)Nc1ccc2c3c(cccc13)CC2`: the inhibition is -4.74%.
As to `Cc1nc(NC(=O)c2cccc(Cl)c2)sc1-c1csc(Nc2cccc(Cl)c2)n1`, the inhibition is 25.6%.
Take `Oc1ccc(C2Nc3cccc4cccc(c34)N2)cc1`: the inhibition was 3.2%.
Next, `COC(=O)c1ccc(NC(=O)C23CC4CC(C2)CC(n2cnc(Cl)n2)(C4)C3)cc1`: -3.03%; `Cc1cc(C)c2c(=O)[nH]c(SCC(=O)Nc3ccc(Br)cc3)nc2n1`: 30%.
`CN(C)CCCNC(=S)N1CCN(c2nc(-c3ccccc3)cs2)CC1`: the inhibition is -0.915%.
On to `COc1ccccc1C(=O)NCCC(=O)NN1C(=O)NC2(CCCCC2)C1=O`, for which the inhibition is -9.03%.
Regarding `CSc1c(SCc2ccccc2)cnn(Cc2ccccc2)c1=O`, the inhibition was 66.2% (active).
Take `COCCNC(=S)N(CCc1c(C)[nH]c2ccc(C)cc12)Cc1cccnc1`: the inhibition is 8.58%.
Next, `Cc1ccc(-n2[nH]c(C)c(/C=N/N3C(=O)c4cccc5cccc(c45)C3=O)c2=O)cc1`: 8.48%; `Cc1cccc([C@@H]2[C@@H]3C(=O)N(C)C(=O)[C@@H]3[C@@H]3C(=O)Nc4ccccc4C(=O)N23)c1`: 1.01%; `CCCCN=C1C([N+](=O)[O-])=CC=C2C1=NC1(CCCCC1)N2O`: 2.56%.
Take `O=C(c1ccc(OC2CCN(C(=O)c3cccnc3)CC2)cc1)N1CCCCCC1`: the inhibition was -5.73%.
The value for `CC(C)=N/N=C1/NC(=O)C(Cc2ccccc2)S1` (centres undefined) was 0.633%; that for `Cc1ccccc1NCC(=O)N/N=C\c1ccc([N+](=O)[O-])s1` was 7.47%; that for `COCC(C)n1c(C)cc(C(=O)CSc2cc(C)c3ccccc3n2)c1C` (centres undefined) was 2.07%.
`CC(=O)N1CCOc2ccc(S(=O)(=O)N3CCN(c4cccc(C(F)(F)F)c4)CC3)cc21`: the inhibition was 2.46%.
Regarding `O=C(Nc1ccccc1)c1nnsc1S(=O)(=O)c1ccc(Cl)cc1`, the inhibition is 85.8% (active).
As to `CN(Cc1ccccc1)C(=O)c1ccc(NC2=NC3CS(=O)(=O)CC3S2)cc1` (centres undefined), the inhibition was -1.29%.
With `Cc1ccc(OCc2n[nH]c(=S)n2-c2ccc(C)cc2)cc1`, the inhibition is -0.726%.
With `NC(=O)Cn1cc(/C=N\NS(=O)(=O)c2ccccc2)c2ccccc21`, the inhibition was -0.681%.
With `CCOC(=O)c1c(-c2ccccc2)oc2cc(Br)c(O)c(C=O)c12`, the inhibition was 56.9% (active).
Consider `CCOC(=O)c1cc(-c2ccc(F)cc2)n(CC(=O)NCc2ccccn2)c1C`, for which the inhibition was -1.39%.
For `CNC(=S)N/N=C/c1cn(Cc2ccc(C)cc2)c2ccccc12`, the inhibition is 53.8% (active).
As to `O=C(O)c1ccccc1NC(=S)NC(NC(=O)c1ccccc1[N+](=O)[O-])C(Cl)(Cl)Cl` (centres undefined), the inhibition was -2.95%.
The value for `OCc1ccc(-c2ccccc2)c(-c2ccccc2)c1` was -11.9%.
In the case of `COc1ccccc1NC(=O)CSc1nc2sc3c(c2c(=O)n1-c1ccccc1)CCN(C)C3`, the inhibition was -17%.
Regarding `O=C1c2ccccc2C(=O)C1c1ccccc1F`, the inhibition was 0.629%.
Consider `O=C(Nc1ccc(S(=O)(=O)Nc2ncccn2)cc1)C12CC3CC(CC(C3)C1)C2`, for which the inhibition was 7.21%.
Consider `Cn1c(SCC(=O)Nc2ccc(Cl)cc2)nc(O)cc1=O`, for which the inhibition was 112% (active).
Take `COc1ccccc1CNS(=O)(=O)c1cc2c3c(c1)CCC(=O)N3CCC2`: the inhibition is -8.56%.
Next, `O=C(NCCC1CCCCN1S(=O)(=O)c1ccc(Cl)cc1)C(=O)NCc1ccco1` (centres undefined): -16.2%.
Next, `O=C(O)CCC(=O)Nc1ccc(OCC2CCCO2)cc1` (centres undefined): 1.88%.
Take `Cc1ccccc1N1CCN(C2CCCN(C(=O)c3ocnc3C)C2)CC1` (centres undefined): the inhibition was -0.706%.
As to `COc1ccc2[nH]c3c(=O)n(Cc4ccco4)cnc3c2c1`, the inhibition was 17.1%.
Take `Nc1c(Cl)cc(-c2csc(N3CCCC3c3nc4cc(Cl)c(Cl)cc4n3CCOCCO)n2)cc1Cl` (centres undefined): the inhibition is 62.1% (active).
On to `Cc1ccc(S(=O)(=O)/N=C(\CN2CCOCC2)N2CCOCC2)cc1`, for which the inhibition was 2.49%.
As to `Oc1c(Cl)cc(Cl)c(Cl)c1Cc1c(O)c(Cl)cc(Cl)c1Cl`, the inhibition was 109% (active).
On to `COc1ccc(C(CNC(=O)c2cccc(S(=O)(=O)Nc3ccccc3Cl)c2)N2CCOCC2)cc1` (centres undefined), for which the inhibition is 67.6% (active).
Next, `CCOC(=O)c1ccc(-c2ccc(C(=O)Nc3cccnc3)o2)cc1`: 3.97%; `CC1Cc2ccccc2N1S(=O)(=O)c1ccc(Cl)nc1` (centres undefined): -1.93%.
Take `CCOC(=O)C1=C(c2ccc(OC)cc2)C(=O)c2ccccc2C1=O`: the inhibition was 54.9% (active).
The value for `CCOC(=O)N1CCN(S(=O)(=O)c2ccc(OC)cc2)CC1` was -0.833%; that for `CC(CC(=O)Nc1cc(C(F)(F)F)ccc1Cl)c1ccccc1` (centres undefined) was 24.4%.
As to `COc1cccc2sc(Nc3nc(C)c(C(C)=O)s3)nc12`, the inhibition is 53.7% (active).
On to `O=C(COC(=O)c1ccc(Oc2ccccc2)cc1)Nc1nnc(-c2ccccc2)o1`, for which the inhibition was 79.8% (active).
As for `COc1ccccc1NC(=O)c1cc(N2C(=O)C3C4CCC(C4)C3C2=O)ccc1Cl` (centres undefined), the inhibition is -15.7%.
The value for `CCc1cc(=O)oc2c(C)c(OCC(=O)N3CC[C@@]4(O)CCCC[C@H]4C3)ccc12` was -5.4%; that for `Cc1ccc(CNC(=O)CCN2C(=O)[C@@H]3Cc4ccccc4CN3C2=O)cc1` was 4.22%; that for `CN(CCc1ccccn1)C(=O)c1ccc(OC2CCN(Cc3ccccn3)CC2)cc1` was 15.2%.
For the compound `COC(=O)C1[C@H]2SC(C)(C)C(C(=O)OC)N2C(=O)N1Cc1nc2ccccc2s1` (some centres undefined), the inhibition was 6.63%.
Regarding `CC(=O)O[C@H]1CC[C@@]2(C)[C@@H](CC[C@@H]3[C@@H]2CC[C@]2(C)[C@@H](C(C)(C)O)C[C@@H]32)C1`, the inhibition was 29%.
For `Cc1nc(NNC(=O)c2ccccc2)cc(-c2ccccc2)n1`, the inhibition is -2.12%.
